{
  "source": "PubChem BioAssay (NCI)",
  "note": "Compounds without any hit were thinned out: in the full panel of roughly 83,000, 20% have a hit.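 Values shown are percent growth following 48 h exposure of cells in 96-well plates to a single concentration of compound; below 10 was considered active.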 Unmarked numbers belong to inactive results. The source made the active and inactive calls.",
  "data": [
    {"tested_on": "MALME-3M melanoma", "assay": "NCI-60 one-dose screen, 48 h (100 = growth as untreated, 0 = no growth, -100 = all killed)", "conditions": "10 µM unless noted", "values": [
      {"smiles": "COc1cc2cc(Oc3ccc(NC(=O)Nc4ccc(Cl)c(C(F)(F)F)c4)cc3)c(C)nc2cc1OCCN1CCCCC1", "growth": "-78.4% (active)"},
      {"smiles": "CN1CCN(c2ccc3nc(-c4ccc5nc(-c6ccc(C(F)(F)F)cc6)[nH]c5c4)[nH]c3c2)CC1", "growth": "18%"},
      {"smiles": "Cc1c(C(=O)Nc2nc(-c3ccccc3)cs2)nnn1-c1ccccc1Br", "growth": "17.5% [50 µM]"},
      {"smiles": "Clc1ccc(Nc2nc(Nc3ccccc3)nc(Nc3ccc(-c4cc(-c5ccc(Cl)cc5)on4)cc3)n2)cc1", "growth": "64.5%"},
      {"smiles": "C=C1CC[C@@H]2[C@@](C)(CCC[C@]2(C)C(=O)O)[C@@H]1CC[C@H](CO)CCO", "growth": "93.8%"},
      {"smiles": "COC(=O)CCC(=O)c1ccccc1", "growth": "158%"},
      {"smiles": "COc1ncnc2c1ncn2C/C(Br)=C(\\Br)CCl", "growth": "-6.59% (active)"},
      {"smiles": "CN1CCC(OC2c3ccccc3CCc3ccccc32)CC1", "growth": "102%"},
      {"smiles": "O=[N+]([O-])c1ccc(C=C2C(Cl)=C(Cl)C(Cl)=C2Cl)cc1", "growth": "108%"},
      {"smiles": "COc1ccc(OC)c(/C=C2\\Oc3cc(O)ccc3C2=O)c1", "growth": "76%"},
      {"smiles": "COC(=O)[C@@]12CC[C@@H](C)[C@]3(C[C@@H](c4ccoc4)OC3=O)[C@H]1CC[C@@H]1O[C@@]12C", "growth": "101%"},
      {"smiles": "COc1ccc(-c2nc3sc(C)cn3c2/C=C/C(=O)c2cc(OC)c(OC)c(OC)c2)cc1", "growth": "39.3%"},
      {"smiles": "C=CC(=O)N1CC2(CC(n3nc(-c4ccc(Oc5ccccc5)cc4)c4c(N)ncnc43)C2)C1", "growth": "12.7%"},
      {"smiles": "Cc1cc(=O)c2c(C)ccc(C)c2[nH]1", "growth": "102%"},
      {"smiles": "O=C1CN2CCC1C/C2=C\\c1ccnc2c(Cl)cccc12", "note": "(stereo unspecified)", "growth": "112%"},
      {"smiles": "O=C1c2ccccc2-c2nnc(-c3ccc(Br)cc3)cc21", "growth": "-3.82% (active)"},
      {"smiles": "COc1ccc(-c2nn(-c3ccc(NC(=O)c4ccc(Cl)c(Cl)c4)cc3)cc2-c2ccncc2)cc1Cl", "growth": "43%"},
      {"smiles": "O=c1oc2ccccc2cc1-c1csc(N=Nc2c(O)[nH]c3ccc(Cl)cc23)n1", "growth": "105%"},
      {"smiles": "COc1cc2nc(N3CCC[C@H](NC4=CC(=O)c5ccccc5C4=O)C3)nc(N)c2cc1OC", "growth": "-81.3% (active)"},
      {"smiles": "O=C1C(N2CCOCC2)=Cc2cccc3cccc1c23", "growth": "113%"},
      {"smiles": "CCOC(=O)c1c(-c2cc(OC)c(OC)c(OC)c2)csc1N", "growth": "92.1%"},
      {"smiles": "N#Cc1c(-c2cccc(F)c2)cc(-c2ccc(Br)s2)[nH]c1=O", "growth": "67.2%"},
      {"smiles": "COc1ccc(NC(=O)c2ccc3c(c2)nc(-c2ccc(Cl)cc2)n3-c2cc(C(C)(C)C)[nH]n2)cc1", "growth": "91.1%"},
      {"smiles": "Oc1cccc(Nc2nc(-c3ccccn3)cs2)c1", "growth": "109%"},
      {"smiles": "O=S(=O)(/N=C1C=C/C(=N\\S(=O)(=O)c2ccccc2)c2ccccc2\\1)c1ccccc1", "growth": "107%"},
      {"smiles": "O=C(COc1cccc(/C=C2\\COc3ccccc3C2=O)c1)c1ccccc1", "growth": "90%"},
      {"smiles": "Cc1ccc(S(=O)(=O)N2CCc3ccc(O)c4c3C2Cc2cc(Cl)ccc2-4)cc1", "note": "(stereo unspecified)", "growth": "57%"},
      {"smiles": "COc1ccc(OC)c(C2C(C#N)=C(N)Oc3cc(O)ccc32)c1", "note": "(stereo unspecified)", "growth": "85.9%"},
      {"smiles": "CC(=O)N(CC(O)CO)c1c(I)c(C(=O)NCCO)c(I)c(C(=O)NCC(O)CO)c1I", "note": "(stereo unspecified)", "growth": "92.4%"},
      {"smiles": "N#CC1=C(N)Oc2cc(N)ccc2C1c1ccc(F)cc1", "note": "(stereo unspecified)", "growth": "71.9%"},
      {"smiles": "CCN(CC)CCCNc1ccc(C)c2sc3ccccc3c(=O)c12", "growth": "-61.7% (active)"},
      {"smiles": "COc1ccc(/C=C2\\Oc3cc(C)c(Cl)cc3C2=O)cc1OC", "growth": "99.7%"},
      {"smiles": "Cc1nc2ccc(Cl)cc2n1C", "growth": "106%"},
      {"smiles": "COc1ccc(/C=N/NC(=O)c2cnn(CC(O)Cc3ccccc3)c2N)cc1OC1CCCC1", "note": "(stereo unspecified)", "growth": "99.4%"},
      {"smiles": "COc1ccc(-c2csc3c2-n2cccc2C3=O)cc1O", "growth": "66.2%"},
      {"smiles": "COc1cc(C(F)(F)F)ccc1-c1cc(-c2ccc(F)cc2)n[nH]1", "growth": "90.8%"},
      {"smiles": "C[C@@H](Oc1cc(-c2cnn(C3CC4(CCNCC4)C3)c2)cnc1N)c1c(F)ccc(Cl)c1Cl", "growth": "-67.6% (active)"},
      {"smiles": "CC(C)NCC(O)COc1ccc(CCOCC2CC2)cc1", "note": "(stereo unspecified)", "growth": "103%"}
    ]},
    {"tested_on": "MDA-MB-231 breast", "assay": "NCI-60 one-dose screen, 48 h (100 = growth as untreated, 0 = no growth, -100 = all killed)", "conditions": "10 µM unless noted", "values": [
      {"smiles": "COc1cc2cc(Oc3ccc(NC(=O)Nc4ccc(Cl)c(C(F)(F)F)c4)cc3)c(C)nc2cc1OCCN1CCCCC1", "growth": "-87.2% (active)"},
      {"smiles": "CN1CCN(c2ccc3nc(-c4ccc5nc(-c6ccc(C(F)(F)F)cc6)[nH]c5c4)[nH]c3c2)CC1", "growth": "82%"},
      {"smiles": "Cc1c(C(=O)Nc2nc(-c3ccccc3)cs2)nnn1-c1ccccc1Br", "growth": "44% [50 µM]"},
      {"smiles": "Clc1ccc(Nc2nc(Nc3ccccc3)nc(Nc3ccc(-c4cc(-c5ccc(Cl)cc5)on4)cc3)n2)cc1", "growth": "60.5%"},
      {"smiles": "C=C1CC[C@@H]2[C@@](C)(CCC[C@]2(C)C(=O)O)[C@@H]1CC[C@H](CO)CCO", "growth": "105%"},
      {"smiles": "COC(=O)CCC(=O)c1ccccc1", "growth": "111%"},
      {"smiles": "COc1ncnc2c1ncn2C/C(Br)=C(\\Br)CCl", "growth": "41.8%"},
      {"smiles": "CN1CCC(OC2c3ccccc3CCc3ccccc32)CC1", "growth": "74.8%"},
      {"smiles": "O=[N+]([O-])c1ccc(C=C2C(Cl)=C(Cl)C(Cl)=C2Cl)cc1", "growth": "74.8%"},
      {"smiles": "COc1ccc(OC)c(/C=C2\\Oc3cc(O)ccc3C2=O)c1", "growth": "103%"},
      {"smiles": "COC(=O)[C@@]12CC[C@@H](C)[C@]3(C[C@@H](c4ccoc4)OC3=O)[C@H]1CC[C@@H]1O[C@@]12C", "growth": "108%"},
      {"smiles": "COc1ccc(-c2nc3sc(C)cn3c2/C=C/C(=O)c2cc(OC)c(OC)c(OC)c2)cc1", "growth": "39.5%"},
      {"smiles": "C=CC(=O)N1CC2(CC(n3nc(-c4ccc(Oc5ccccc5)cc4)c4c(N)ncnc43)C2)C1", "growth": "3.31% (active)"},
      {"smiles": "Cc1cc(=O)c2c(C)ccc(C)c2[nH]1", "growth": "99.3%"},
      {"smiles": "O=C1CN2CCC1C/C2=C\\c1ccnc2c(Cl)cccc12", "note": "(stereo unspecified)", "growth": "90.1%"},
      {"smiles": "O=C1c2ccccc2-c2nnc(-c3ccc(Br)cc3)cc21", "growth": "14.1%"},
      {"smiles": "COc1ccc(-c2nn(-c3ccc(NC(=O)c4ccc(Cl)c(Cl)c4)cc3)cc2-c2ccncc2)cc1Cl", "growth": "-16.3% (active)"},
      {"smiles": "O=c1oc2ccccc2cc1-c1csc(N=Nc2c(O)[nH]c3ccc(Cl)cc23)n1", "growth": "102%"},
      {"smiles": "COc1cc2nc(N3CCC[C@H](NC4=CC(=O)c5ccccc5C4=O)C3)nc(N)c2cc1OC", "growth": "-86.8% (active)"},
      {"smiles": "O=C1C(N2CCOCC2)=Cc2cccc3cccc1c23", "growth": "106%"},
      {"smiles": "CCOC(=O)c1c(-c2cc(OC)c(OC)c(OC)c2)csc1N", "growth": "105%"},
      {"smiles": "N#Cc1c(-c2cccc(F)c2)cc(-c2ccc(Br)s2)[nH]c1=O", "growth": "79.7%"},
      {"smiles": "COc1ccc(NC(=O)c2ccc3c(c2)nc(-c2ccc(Cl)cc2)n3-c2cc(C(C)(C)C)[nH]n2)cc1", "growth": "95.4%"},
      {"smiles": "Oc1cccc(Nc2nc(-c3ccccn3)cs2)c1", "growth": "98%"},
      {"smiles": "O=S(=O)(/N=C1C=C/C(=N\\S(=O)(=O)c2ccccc2)c2ccccc2\\1)c1ccccc1", "growth": "98.3%"},
      {"smiles": "O=C(COc1cccc(/C=C2\\COc3ccccc3C2=O)c1)c1ccccc1", "growth": "83.8%"},
      {"smiles": "Cc1ccc(S(=O)(=O)N2CCc3ccc(O)c4c3C2Cc2cc(Cl)ccc2-4)cc1", "note": "(stereo unspecified)", "growth": "82.4%"},
      {"smiles": "COc1ccc(OC)c(C2C(C#N)=C(N)Oc3cc(O)ccc32)c1", "note": "(stereo unspecified)", "growth": "99%"},
      {"smiles": "CC(=O)N(CC(O)CO)c1c(I)c(C(=O)NCCO)c(I)c(C(=O)NCC(O)CO)c1I", "note": "(stereo unspecified)", "growth": "90.5%"},
      {"smiles": "N#CC1=C(N)Oc2cc(N)ccc2C1c1ccc(F)cc1", "note": "(stereo unspecified)", "growth": "83.4%"},
      {"smiles": "CCN(CC)CCCNc1ccc(C)c2sc3ccccc3c(=O)c12", "growth": "-12.1% (active)"},
      {"smiles": "COc1ccc(/C=C2\\Oc3cc(C)c(Cl)cc3C2=O)cc1OC", "growth": "102%"},
      {"smiles": "Cc1nc2ccc(Cl)cc2n1C", "growth": "118%"},
      {"smiles": "COc1ccc(/C=N/NC(=O)c2cnn(CC(O)Cc3ccccc3)c2N)cc1OC1CCCC1", "note": "(stereo unspecified)", "growth": "86.1%"},
      {"smiles": "COc1ccc(-c2csc3c2-n2cccc2C3=O)cc1O", "growth": "13.2%"},
      {"smiles": "COc1cc(C(F)(F)F)ccc1-c1cc(-c2ccc(F)cc2)n[nH]1", "growth": "80.2%"},
      {"smiles": "C[C@@H](Oc1cc(-c2cnn(C3CC4(CCNCC4)C3)c2)cnc1N)c1c(F)ccc(Cl)c1Cl", "growth": "-54% (active)"},
      {"smiles": "CC(C)NCC(O)COc1ccc(CCOCC2CC2)cc1", "note": "(stereo unspecified)", "growth": "99.6%"}
    ]}
  ]
}
